Experimental data taken from PubChem BioAssay AID1992 (Sanford-Burnham Center for Chemical Genomics, 2009).
Hit rate of the full screen: of about 50,000 compounds, about 350 (0.7%) were called active. Shown is part of a subset that was picked to be rich in actives. Values without a mark were called inactive. Cut-off read from the data, not from the text of the source: active = inhibition above about 60%; inactive = the rest.

Target: Dual specificity protein phosphatase 3 (Homo sapiens) (UniProt P51452)
Experiment: human DUSP3 activity blockers – biochemical, colorimetric, HTS, primary screen (AID 1992)
Settings: recombinant VHR phosphatase, colorimetric substrate read-out; at 20 µM; hits give high values

Chain of Dual specificity protein phosphatase 3 (Homo sapiens) (P51452 whole entry, looked up): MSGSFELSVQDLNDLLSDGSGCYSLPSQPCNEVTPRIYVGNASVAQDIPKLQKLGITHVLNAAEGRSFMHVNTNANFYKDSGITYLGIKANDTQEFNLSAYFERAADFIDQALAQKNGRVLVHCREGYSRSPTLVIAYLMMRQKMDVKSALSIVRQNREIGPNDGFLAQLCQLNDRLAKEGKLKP

| SMILES | inhibition |
| --- | --- |
| O=C(NCc1ccccn1)Nc1ccc(Cl)cc1 | 25.4% |
| CC1=C(C(=O)Nc2ccc(C)cc2)C(c2ccc([N+](=O)[O-])cc2)NC(=O)N1 (stereo not drawn) | -6.8% |
| Cc1cc(Br)cc(/C=N/NC(=O)c2cncc(Br)c2)c1O | -16.6% |
| CCOc1ccc(-n2c(O)c(C=C3C=CC=N3)c(=O)[nH]c2=O)cc1 | 3% |
| CCOc1cc(/C=N/n2cnnc2)ccc1OCCOc1ccccc1C | -20.4% |
| COc1ccc(OC)c(/C=C/C(=O)Nc2ccc(N(C)C)cc2)c1 | -29.5% |
| O=C(NN1CCOCC1)c1cccc(F)c1 | -10.6% |
| COc1ccc(C(=O)/C=C/Nc2cccc(Cl)c2Cl)cc1 | 3.3% |
| Cc1ccc(S(=O)(=O)N(Cc2ccccc2)c2ccccc2C(=O)NC2CCCC2)cc1 | -20.6% |
| O=C(CSc1nc2ccccc2c(=O)n1-c1ccccc1)Nc1ccccc1 | -19.9% |
| Cc1cc(Cl)ccc1NC1=CC(=O)CC(c2ccccc2)C1 (stereo not drawn) | -7.1% |
| CCOC(=O)c1c(NC(=O)C23CC4CC(CC(C4)C2)C3)sc(C(=O)Nc2ccccc2OC)c1C | 120% (active) |
| NC(=O)C1CCN(S(=O)(=O)c2ccc3ccccc3c2)CC1 | -3.8% |
| O=[N+]([O-])c1nonc1NCn1nnc2ccccc21 | -8% |
| Cc1cc(C)c2nc3s/c(=C\c4ccc(N(C)C)cc4)c(=O)n3c2c1 | -22.7% |
| CC(C)(C)c1cc(Br)ccc1OCC(=O)Nc1ccccc1[N+](=O)[O-] | -0.7% |
| COc1cccc(N2C(=O)C=CC2=O)c1 | 49.6% |
| O=C(c1nn2c(c1Cl)NC(c1ccc(F)cc1)CC2C(F)(F)F)N1CCN(Cc2ccccc2)CC1 (stereo not drawn) | -2.9% |
| C/C(=N\NC(=O)c1cccc(Cl)c1)c1ccccc1O | -3.8% |
| O=C1C2C(C(=O)N1/N=C/C=C/c1ccccc1)C1C=CC2C12CC2 (stereo not drawn) | -11.9% |
| CCOC(=O)c1ccc(NC(=O)/C(C#N)=C2\NC(C)(C)Cc3ccccc32)cc1 | -14% |
| COc1ccc(C2CC(c3ccccc3)=NN2c2ccccc2OC)cc1 (stereo not drawn) | 8.3% |
| CSc1nc(SC)c2c3c(sc2n1)COC(C)(C)C3 | 4.5% |
| CC(=Nc1cc(Cl)ccc1O)c1c(-c2ccccc2)[nH]n(-c2nc3ccccc3s2)c1=O | 2.5% |

| SMILES | inhibition |
| --- | --- |
| O=C1C=CC2=C3Oc4c(ccc5cc(O)ccc45)C(c4ccccc4C(=O)O)C3C=CC2=C1 (stereo not drawn) | 85.5% (active) |
| COc1ccc(N2C(=O)C=CC2=O)c([N+](=O)[O-])c1 | 58.9% (active) |
| CCOC(=O)c1c(NC(=O)c2ccccc2C)sc(C(=O)Nc2ccccc2OC)c1C | -2.4% |
| O=C(NCc1ccccc1)c1ccc(CN2CCN(c3ccccc3)CC2)cc1 | 5.6% |
| COc1cccc(OCCOc2cccc(/C=C3/SC(=S)N(Cc4ccccc4)C3=O)c2)c1 | 112% (active) |
| C#CCn1cc(/C=C(/C#N)C(=O)Nc2ccc(Cl)cc2)c2ccccc21 | -3.6% |
| O=C(/C=C\Nc1ccccn1)c1ccc2c(c1)OCO2 | -7.8% |
| O=C(Nc1ncc(Br)cc1Br)c1cccc2ccccc12 | 101% |
| CCc1ccc(NC(=O)C(=O)NCCN2CCOCC2)cc1 | 12.8% |
| O=C(Nc1cc(Cl)cc(Cl)c1)C1COc2ccccc2O1 (stereo not drawn) | -3% |
| O=C1c2cccc3cc(Br)cc(c23)C(=O)N1Nc1ccccc1 | -21.6% |
| COc1cc(C(=O)Nc2cccc3nsnc23)cc(OC)c1OC | -4.9% |
| Cc1ccc(NC(=O)CC2Nc3cc(C)c(C)cc3NC2=O)cc1 (stereo not drawn) | 33.7% |
| COc1ccc(C2=C/C(=C/c3cccc(OC)c3OC(C)=O)C(=O)O2)cc1 | 2.4% |
| COc1ccc(N2C(=O)C3C4C=CC(C4=C(C)C)C3C2=O)c([N+](=O)[O-])c1 (stereo not drawn) | 4.6% |
| O=C(N/N=C/c1ccc(-c2cccc(Cl)c2)o1)c1cccnc1 | -17.2% |
| COc1ccc([N+](=O)[O-])cc1NC(=O)CCc1ccccc1 | -10.6% |
| CN(C)/C=C(/Cl)C=C1C(=O)c2ccccc2C1=O | -2.3% |
| Nc1nnc(CCC(=O)c2ccccc2)s1 | 78.1% (active) |
| Cc1ccc(S(=O)(=O)NCCNS(C)(=O)=O)cc1[N+](=O)[O-] | -9.6% |
| N#C/C(=C\c1cn(CC(=O)Nc2ccccc2)c2ccccc12)C(=O)Nc1ccc(F)cc1 | 23.2% |
| Cc1ccc(C2=C/C(=C\c3cccnc3)C(=O)O2)cc1 | 14.8% |
| Cc1[nH]n(-c2ccc(Cl)cc2)c(=O)c1/C=N/NC(=O)c1ccccc1[N+](=O)[O-] | -37.1% |
| CC(=O)Nc1ccc(S(=O)(=O)Nc2cccc(-c3nc4ccccc4[nH]3)c2)cc1 | -3% |

| SMILES | inhibition |
| --- | --- |
| Cc1nc2cc(-c3ccc(Br)cc3)[nH]n2c(=O)c1C | 10.2% |
| COC(=O)c1ccc(/C=N/Nc2nncc(-c3ccccc3)n2)cc1 | -34% |
| Cc1ccc2c(N)c(C(=O)c3ccccc3)sc2n1 | -19.7% |
| COc1ccc(OC)c(-n2c(O)c(C=Nc3cccc(C)c3)c(=O)[nH]c2=O)c1 | -17.5% |
| COc1ccc(NC(=O)C2=C(C)NC(=O)NC2c2ccc(OC)cc2)cc1 (stereo not drawn) | 24.2% |
| Nc1ccc2nc(Sc3nc4ccc([N+](=O)[O-])cc4s3)sc2c1 | -10.9% |
| CCCCCOC(=O)CSc1nnc(-c2ccccc2Cl)o1 | -27.4% |
| CC(=O)c1nc2cc([N+](=O)[O-])ccc2n1Cc1ccccc1 | -31% |
| Cc1ccc(C)c(OCc2nnc(NC(=O)c3ccccc3)s2)c1 | 5.1% |
| Cc1ccc(NC(=O)CC2SC(N)=NC2=O)c([N+](=O)[O-])c1 (stereo not drawn) | 24.8% |
| CC1CCCC(C)C1NC1=C(Cl)C(=O)c2ccccc2C1=O (stereo not drawn) | -2.5% |
| Cc1cc(C)c2cccc(NC(=S)NC(=O)c3cccc([N+](=O)[O-])c3)c2n1 | -0.4% |
| COc1ccc(C(=O)Nc2ccc3oc(-c4cc(Cl)c(OC)c(Cl)c4)nc3c2)cc1OC | 45.4% |
| COc1ccccc1C1CC(c2ccc(F)cc2)=NN1c1ccccc1 (stereo not drawn) | -3.2% |
| CCOC(=O)C1=C(O)/C(=C\c2cccc([N+](=O)[O-])c2)SC1=Nc1ccc(OC)cc1 | -20.7% |
| CC1=NN(c2cccc(Cl)c2)C(=O)/C1=C\c1c(C)[nH]n(-c2ccccc2)c1=O | -29.9% |
| COc1ccc(N2C(=O)C3C(C2=O)C2C=CC3C23CC3)cc1 (stereo not drawn) | -13% |
| COc1ccc(NC(=O)/C=C/c2cccc([N+](=O)[O-])c2)cc1 | -2.5% |
| c1ccc(-c2nnc(SC3CCCC3)nc2-c2ccccc2)cc1 | -9.1% |
| Nc1nnc(SCC(=O)NCc2ccccc2)s1 | -7% |
| O=[N+]([O-])c1ccc(OCC(O)Cn2cnc3ccccc32)cc1 (stereo not drawn) | 39% |
| COc1ccccc1/C=N/NC(=O)CCc1c(C)n[nH]c1C | -1.8% |
| COc1cc(NC(=O)c2ccc(-c3ccc([N+](=O)[O-])cc3C)o2)ccc1NC(=O)c1ccco1 | -3.8% |
| COc1ccc(N2C(=O)c3cccc4c(NC(CO)(CO)CO)ccc(c34)C2=O)cc1 | -0.7% |

| SMILES | inhibition |
| --- | --- |
| CC1=C(C(=O)OCc2ccccc2)C(c2ccc(C(F)(F)F)cc2)CC(=O)N1 (stereo not drawn) | 8.1% |
| Cc1cc(C)cc(OCCCCNC(C)(C)C)c1 | -33.4% |
| COc1ccc(C(=O)NC2CC(C)(C)NC(C)(C)C2)cc1OC | -52.9% |
| C/C(=N/NC(=O)c1ccccc1C)c1ccc(NC(=O)C(F)(F)F)cc1 | -15.5% |
| CCOC(=O)COc1ccc(/C=N\n2nnnc2N)cc1OC | -44.1% |
| COc1ccccc1-n1c(=S)[nH]c2ccccc2c1=O | 5.2% |
| CC(=O)Nc1ccc(N2C(=O)C3C4C=CC(CC4)C3C2=O)cc1 (stereo not drawn) | -14% |
| CC(C)(C)c1cc(N2C(=O)C(=O)/C(=C(\O)c3ccccc3)C2c2cccc([N+](=O)[O-])c2)no1 (stereo not drawn) | 10.1% |
| Cc1cc(/C=C2/NC(=O)NC2=O)c(C)n1-c1ccc(Cl)cc1 | -8.6% |
| Cc1cccc(OCCOc2cccc(/C=N/n3cnnc3)c2)c1 | 112% (active) |
| COc1ccc(N2C(=O)NC(=O)/C(=C/c3cccn3-c3ccc([N+](=O)[O-])cc3)C2=O)cc1 | -13.8% |
| CCCOC(=O)c1ccc(NC(=O)c2ccc(OCc3ccccc3)cc2)cc1 | 109% (active) |
| S=c1n(CN2CCOCC2)nc(-c2ccccc2Cl)n1-c1ccccc1 | -3.8% |
| CC(C)c1ccc(NC(=O)CN(c2ccc(Oc3ccccc3)cc2)S(C)(=O)=O)cc1 | -26.4% |
| COc1ccc(C(=O)Nc2ccc3nn(-c4ccc(C)c(Cl)c4)nc3c2)cc1[N+](=O)[O-] | -21.1% |
| CCOC(=O)C(=O)C1CCc2c([nH]c3ccc(C)cc23)C1=O (stereo not drawn) | -0.5% |
| Cc1ccc(C(=O)NCCNc2ccc([N+](=O)[O-])cc2Cl)cc1 | -20.4% |
| CCOC(=O)c1c(NC(=O)c2ccccc2OC)sc(C(=O)Nc2ccccc2F)c1C | -11.7% |
| O=C(CN(c1cccc(Br)c1)S(=O)(=O)c1ccccc1)N1CCOCC1 | -30.2% |
| CCN(CC)c1ccc(NC(=O)c2oc3ccccc3c2C)cc1 | 7.4% |
| Cc1ccc(-c2ccc(C)cc2N)c(N)c1 | -3% |
